# Source: PubChem BioAssay (NCI)
# About 83,000 compounds went through this panel and 20% of them were active in at least one assay; those are over-represented in the sample as a whole.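 Cells were grown in 96-well plates and exposed to the test compound at a single concentration for 48 hours; results are reported as percent growth, with values below 10 considered active.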 Unmarked numbers belong to inactive results. Activity calls are given as the source filed them.
# Experiments:
# Experiment in all cases: NCI-60 one-dose screen, 48 h (100 = growth as untreated, 0 = no growth, -100 = all killed)
# Details in all cases: 10 µM
# [1] = tested on: SK-MEL-2 melanoma
# [2] = tested on: EKVX NSCLC
# [3] = tested on: SN12C renal
# [4] = tested on: TK-10 renal
# [5] = tested on: ACHN renal
# [6] = tested on: CAKI-1 renal
# [7] = tested on: A498 renal
# [8] = tested on: CCRF-CEM leukemia
# [9] = tested on: MOLT-4 leukemia
# [10] = tested on: RPMI-8226 leukemia
# [11] = tested on: OVCAR-8 ovarian
# [12] = tested on: OVCAR-5 ovarian
# [13] = tested on: OVCAR-4 ovarian
# [14] = tested on: SK-OV-3 ovarian
# [15] = tested on: IGROV1 ovarian
# [16] = tested on: OVCAR-3 ovarian
# [17] = tested on: HS 578T breast
# [18] = tested on: NCI/ADR-RES ovarian
# [19] = tested on: UO-31 renal
# [20] = tested on: SR leukemia
SMILES,growth [1],growth [2],growth [3],growth [4],growth [5],growth [6],growth [7],growth [8],growth [9],growth [10],growth [11],growth [12],growth [13],growth [14],growth [15],growth [16],growth [17],growth [18],growth [19],growth [20]
Cc1cccc2cc(-c3cc(-c4ccccc4)nc(=S)[nH]3)c(Cl)nc12,27.8%,76.5%,89.2%,136%,78.1%,76.2%,99%,66.2%,43.6%,81%,85.4%,108%,99.5%,116%,93.1%,107%,59.4%,56.6%,–,–
COc1ccc(C(=O)Nc2sc3c(c2C#N)CCC(=O)C3)cc1C(F)(F)F,-17.6% (active),-0.293% (active),–,15.1%,-29.9% (active),-28.1% (active),63.3%,5.05% (active),3.42% (active),4.37% (active),2.79% (active),35.3%,21.7%,-3.75% (active),13.7%,-6.94% (active),-11.7% (active),-44.7% (active),-18.2% (active),0.622% (active)
COc1ccc2c3nc4cc(C)c(C)cc4nc3n(CCN(C)C)c2c1,-4.58% (active),–,-15.6% (active),15.6%,-64% (active),-67.5% (active),65.4%,20.1%,4.84% (active),9.26% (active),-56.4% (active),24.5%,-26.1% (active),-12.8% (active),-8.59% (active),-47.1% (active),49.1%,0.91% (active),-67.2% (active),9.88% (active)
Cc1nc2c(cnn2-c2ccccc2)c(=O)n1-c1ccc(NC(=O)c2ccc(F)cc2)cc1,77.9%,30.2%,74.4%,71%,61%,65.7%,86.8%,34.8%,5.38% (active),35.2%,63.7%,97.9%,40.1%,111%,73.5%,85.4%,78.7%,42.8%,–,–
Cn1cc(-c2cc(N)n3nc(-c4c[nH]c5ccc(Br)cc45)cc3n2)c2cccnc21,-56.4% (active),-86.7% (active),–,-85.9% (active),-98.9% (active),-60.7% (active),-85.9% (active),-19.1% (active),-23.8% (active),3.37% (active),-68.8% (active),-87.4% (active),-42.2% (active),-72.6% (active),-69.8% (active),-78.9% (active),-38.8% (active),-55.7% (active),-78.8% (active),-23.6% (active)
Cc1cc(C(F)(F)F)ccc1C(=O)Nc1sc2c(c1C#N)CCC(=O)C2,-38.4% (active),-25.5% (active),–,-2% (active),-95.9% (active),-50.8% (active),85.2%,6.32% (active),2.54% (active),2.68% (active),-9.16% (active),-33.3% (active),-39.7% (active),-18.9% (active),-5.43% (active),-48.2% (active),-7.86% (active),-24.8% (active),-98% (active),-9.8% (active)
N#Cc1c(NC(=O)c2ccc(C(F)(F)F)cc2)sc2c1CCC(O)=C2,8.44% (active),16.9%,–,71.9%,44.1%,31.9%,74.2%,6.68% (active),13.8%,9.09% (active),28.9%,82.8%,41.6%,17.9%,38.3%,18.8%,12.3%,-33.5% (active),23.9%,8.2% (active)
O=C1Nc2ccc(Cl)cc2/C1=C/c1cccc(OCc2ccccc2)c1,28.4%,19.4%,36.1%,77.2%,24.3%,34.6%,84.2%,-21.5% (active),-20.6% (active),-28.1% (active),14.6%,69.2%,33.5%,75.3%,36.7%,–,6.44% (active),8.34% (active),–,–
COc1ccc(C=CC(=O)c2ccc(-n3c(C)nc4c(cnn4-c4ccccc4)c3=O)cc2)cc1,70.6%,42.9%,81.6%,86.8%,71%,75%,104%,46.4%,44.7%,-18.8% (active),83.4%,111%,–,123%,92.7%,61%,85.5%,62.3%,–,–
N#Cc1c(NC(=O)c2ccc(C(F)(F)F)cc2C(F)(F)F)sc2c1CCC(=O)C2,-38.2% (active),-57.5% (active),–,-27.8% (active),-99.4% (active),-67.6% (active),28.6%,-30% (active),-16% (active),2.53% (active),-16.9% (active),-62.3% (active),-40.8% (active),-22.2% (active),-3.75% (active),-59.5% (active),-5.88% (active),1.12% (active),-99.7% (active),-11.3% (active)
COc1cccc(/C=N/NC(=O)c2ccc3nc(-c4ccc(Cl)cc4)[nH]c3c2)c1O,-95.1% (active),-53.8% (active),–,-11.1% (active),-34% (active),-66.1% (active),-69.1% (active),-40.6% (active),-50.4% (active),–,-84.6% (active),-63% (active),-36.3% (active),-84.6% (active),-77.2% (active),-87.4% (active),-54.7% (active),50.7%,-2.17% (active),-36.8% (active)
O=C(CSc1ccc(-c2ccc(Cl)cc2)nn1)Nc1ccc(Cl)c(C(F)(F)F)c1,59.7%,44.3%,79.3%,66%,79.3%,61.3%,89.9%,44.9%,–,66.8%,76.4%,79.6%,76.1%,75.4%,70.9%,69.3%,70.6%,27.9%,–,–
CC(=O)OC[C@@]1(C)C2CC[C@]3(C)C(CC=C4C5CC(C)(C)CC[C@]5(C(=O)Nc5ccccc5)CC[C@]43C)[C@@]2(C)C[C@@H](OC(C)=O)[C@@H]1OC(C)=O (some centres undefined),35.4%,26.8%,–,53.1%,34.4%,37.2%,64.6%,29.7%,24.4%,10.7%,32.7%,81.4%,33.4%,45.2%,45.1%,–,52.3%,31.2%,33.1%,17%
C/C(=C\CSc1ccccc1C(=O)O)CCCC(C)CCCC(C)CCCC(C)C (centres undefined),-12% (active),43.3%,–,87.7%,37.5%,45.1%,–,29.8%,16.3%,35%,54%,115%,57.3%,96.5%,76.1%,–,56%,43.1%,49.5%,18.7%
O=c1cc(-c2ccccc2)oc2cc(OCCCNCc3ccccc3)cc(O)c12,-81.4% (active),8.87% (active),–,–,3.03% (active),-24% (active),-14.5% (active),10.1%,–,-26.8% (active),-90.5% (active),75.5%,-16.2% (active),30.1%,9.54% (active),16.2%,-4.99% (active),-77.9% (active),-9.86% (active),-24.8% (active)
COc1cc(/C=N/NC(=O)c2ccc3nc(-c4ccc(Cl)cc4)[nH]c3c2)cc(OC)c1OC,-17.3% (active),9.25% (active),–,37.4%,30.1%,2.87% (active),-31.1% (active),-4.37% (active),3.96% (active),-23.9% (active),-62.7% (active),62.6%,-51.6% (active),-25% (active),7.62% (active),-90% (active),-52.1% (active),75.7%,58.9%,-6.5% (active)
COc1cc2c(cc1OC)CN(CCCCOc1cc(O)c3c(=O)cc(-c4ccccc4)oc3c1)CC2,66.6%,76.6%,–,117%,66.8%,56.9%,127%,32.2%,20.2%,24.1%,85.1%,114%,30%,74.5%,95.8%,94.9%,74.2%,57.4%,51%,-13.8% (active)
